# Data as given in the OligoGym collection.
# Target: DMXL1
# Assay: pooled miR-30 sensor sort-seq; sequence = guide strand
# Details: shRNA
# Further: reference of the scale not given here.
row,Sequence,sensor-assay potency score (higher = more potent)
1,AAATAGTACATAATTGTCCCAT,0.365
2,TTACACATTCTACTTTAGGCAA,-0.183
3,TTTTCTATAATTCTGAATCAGA,-0.788
4,TTCTATATCATCATCTACCCAA,-0.207
5,TTCTTGAACATCATGACTGGAA,-0.0948
6,TTTGTTTCTGAAAACACTGCTA,0.164
7,TTTCTATTAATGGTAGATCTGG,-0.715
8,TTCTACATTATACCAAACCTTC,-0.955
9,TTCATTTTCATTTAGACTCAGA,-0.406
10,ATTACTTACACATTCTACTTTA,-0.377
11,TTTTTCTGAACTTCCATCTGGA,0.702
12,TTGTTTCTGAAAACACTGCTAT,0.009
13,TTCGCTAATATATACAACTAAG,-0.796
14,TTGACTGCTTTCACATTTGTTT,-0.678
15,TAACATTTCCATAAGACGCTGC,0.508

# Target: DNAJA2
# Assay: as above
# Details: shRNA
row,Sequence,sensor-assay potency score (higher = more potent)
1,TTTCATGCCTTTGTCTACGTGG,-0.148
2,TAGTTCAGAAAGCTTGTCTGGG,0.299
3,TACCTCATGTTCTTTCTCCTGT,0.929
4,TTGATAGTACTTCATATGCAAA,-1.43
5,TTCAAGAATCTTGACTTCTTTA,-0.418
6,TTTCTTTAAATTTGTCTCCTGC,0.759
7,AATTATGTTAGGAACTTCCGGT,-0.0625
8,TATTCCTTGGCTAACTTTCTGT,-0.171
9,TAGAGCTTCAACAAGTCCTATT,-0.658
10,TATTTCACCACAATCTGACGTC,0.583
11,TCGAGTGCTATCAAATTCCTGA,0.237
12,TTCTTCAGCTCGTTCTCGCTGG,-0.323

# Target: DNAJB11
# Assay: as above
# Details: shRNA
row,Sequence,sensor-assay potency score (higher = more potent)
1,TCTATTTCTACTTCCAGCGTTC,-0.287
2,TCTTATAGAAATCTCGTCCGGC,0.334
3,TTCTTCACCATAAGTATCGTAC,-0.183
4,TCTTCCATAGCTTCGCTCCTGG,-0.0366
5,TTTGTGTACAAATCATCTCCTC,-0.115
6,TATACCTTCTGCACTGACCCTT,0.681
7,TATTTCTGTCTTGCTGACGAGG,-1.05
8,TTCGGAACCGTAAATCTCCAGG,-0.565
9,TTTGTTTCTAACTACTTCCACA,-0.721
10,TTCACCATAAGTATCGTACTGT,0.409
11,TTCGTCGCAGACCACCTCCTGG,-1.23
12,TTGTGTACAAATCATCTCCTCT,-0.302
